Structures are written as SMILES. Records with an inconclusive call do not appear. Active and inactive are the calls of the source. How the source made its calls: active means hit-call score of the fitted dose curve at least 0.9, where 1 is the maximum; inconclusive means response in the unintended direction; inactive means score below 0.9.

Luciferin 4-monooxygenase (Photinus pyralis), sequence (P08659 whole entry, looked up): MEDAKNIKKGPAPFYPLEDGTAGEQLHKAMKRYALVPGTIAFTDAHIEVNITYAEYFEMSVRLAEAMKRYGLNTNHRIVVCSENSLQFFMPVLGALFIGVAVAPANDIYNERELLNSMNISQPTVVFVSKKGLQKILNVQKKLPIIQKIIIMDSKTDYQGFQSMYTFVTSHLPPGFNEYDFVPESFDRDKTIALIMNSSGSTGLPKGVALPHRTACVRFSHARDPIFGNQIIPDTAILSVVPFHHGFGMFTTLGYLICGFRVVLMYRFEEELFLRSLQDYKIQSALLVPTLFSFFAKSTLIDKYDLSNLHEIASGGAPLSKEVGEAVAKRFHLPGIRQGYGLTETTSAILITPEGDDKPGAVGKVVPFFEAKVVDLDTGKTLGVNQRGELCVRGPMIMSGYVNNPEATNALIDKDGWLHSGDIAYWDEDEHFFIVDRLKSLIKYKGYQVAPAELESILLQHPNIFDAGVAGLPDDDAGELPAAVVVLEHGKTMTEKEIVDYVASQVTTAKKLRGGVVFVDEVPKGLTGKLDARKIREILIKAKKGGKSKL

The target of the first experiment is Luciferin 4-monooxygenase (Photinus pyralis) (UniProt P08659). In words: CCTE_Simmons_QuantiLum_inhib_2: CCTE's Firefly Luciferase Inhibition Assay, Simmons Lab (AID 2283767).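 On AC50: potency for inhibitors that lower luciferase luminescence relative to DMSO.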 In outline:
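Counter-screen for nonspecific enzyme inhibition: purified firefly luciferase incubated 30 min at 37C with chemicals up to 87.5 uM final, then luminescence measured after luciferin/dATP injection; activity fitted against DMSO baseline.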
As usually defined, the AC50 is the midpoint of the concentration-response curve, whichever way the signal moves. Consider `CN1CCc2cccc3c2[C@H]1Cc1ccc(O)c(O)c1-3`, for which the AC50 was 12.5 µM (active).
For the molecule `CC(=O)Nc1cc(S(=O)(=O)O)cc2cc(S(=O)(=O)O)c(N=Nc3ccccc3)c(O)c12`, the AC50 was 21.2 µM (active).
With `O=C1OC2(c3ccc(O)cc3Oc3cc(O)ccc32)c2ccccc21`, the molecule was called inactive.

System in another experiment: not listed separately
As to the kind of experiment: ACEA_AR_agonist_AUC_viability: ACEA Biosciences xCELLigence Real-Time Cell Analysis on Androgen Receptor Agonism for Viability (AID 2283775).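 On AC50: viability read 80 hours after compound addition.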 In outline: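 Read-out is area under the impedance curve at 80 h post-dose in 22Rv1 cells, with DMSO as baseline and signal loss taken as reduced viability. Compounds ran in duplicate from 100 uM final.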
Take `CC(=O)Oc1c(C)c(C)c2c(c1C)CC[C@@](C)(CCC[C@H](C)CCC[C@H](C)CCCC(C)C)O2`: the molecule was called inactive.
For the molecule `CC(=O)c1ccc(O)cc1`, the call was inactive.
As for `CN1CCc2cccc3c2[C@H]1Cc1ccc(O)c(O)c1-3`, the AC50 was 11.4 µM (active).
As to `CCCC[N+](C)(CCCC)CCCC`, the call was inactive.
For `CCC(C)COC(=O)CC(C)C` (stereo not given), the result was inactive.
The same measure, in the same setting: then `C1=COCCC1`, with “inactive”.
Still for that read-out and setting: to `CN(C)C` belongs “inactive”; to `COC(=O)C(C)Oc1ccc(Oc2ncc(C(F)(F)F)cc2Cl)cc1` (stereo not given), “inactive”.
With `CCCCN(CCCC)CCCCCCN(CCCC)CCCC`, the molecule was called inactive.
On the same count and under the same terms, then `CC1=CCC(C(C)C)=CC1`, with “inactive”; and `C=CC(C)CCCC(C)(C)O` (stereo not given), with “inactive”.
Still for that read-out and setting: then `O=C(OCc1ccccc1)c1ccccc1O`, with “inactive”; and `CC(C)(C)c1ccc(S)cc1`, with “inactive”; and `CCC(C)(CCCC(C)C)OC(C)=O` (stereo not given), with “inactive”.
In the case of `[Na+]`, the outcome was inactive.
Same read-out and setting: to `COc1ccc2[nH]cc(CCNC(C)=O)c2c1` belongs “inactive”.
On the same count and under the same terms, to `O=C1OC2(c3ccc(O)cc3Oc3cc(O)ccc32)c2ccccc21` belongs “inactive”.
With `CC(=O)C1=C(C)[C@@H]2C[C@@]3(C1)[C@H](C)CC[C@H]3C2(C)C`, the result was inactive.
Same read-out and setting: then `CC(=O)OC(C)(C)C`, with “inactive”; and `CC(=O)C1C(=O)C=C(C)OC1=O` (stereo not given), with “inactive”.
With `CC(C)(CO)CO`, the call was inactive.
Still for that read-out and setting: then `CCCCCCCCCO`, with “inactive”.
